Consider 34 compounds from the GenesisPotency data set.

Among all 290,000 compounds or so, about 3,000 (1%) were called active. Cut-off read from the data, not from the text of the source: active = inhibition mostly above about 36% (no sharp cut-off); inactive = mostly below about 34%. The entries come from a sample that favours actives as a whole.

The experiment has as its target T1, Nucleotide-binding oligomerization domain-containing protein 1, Homo sapiens (UniProt Q9Y239).
T1 sequence (whole entry): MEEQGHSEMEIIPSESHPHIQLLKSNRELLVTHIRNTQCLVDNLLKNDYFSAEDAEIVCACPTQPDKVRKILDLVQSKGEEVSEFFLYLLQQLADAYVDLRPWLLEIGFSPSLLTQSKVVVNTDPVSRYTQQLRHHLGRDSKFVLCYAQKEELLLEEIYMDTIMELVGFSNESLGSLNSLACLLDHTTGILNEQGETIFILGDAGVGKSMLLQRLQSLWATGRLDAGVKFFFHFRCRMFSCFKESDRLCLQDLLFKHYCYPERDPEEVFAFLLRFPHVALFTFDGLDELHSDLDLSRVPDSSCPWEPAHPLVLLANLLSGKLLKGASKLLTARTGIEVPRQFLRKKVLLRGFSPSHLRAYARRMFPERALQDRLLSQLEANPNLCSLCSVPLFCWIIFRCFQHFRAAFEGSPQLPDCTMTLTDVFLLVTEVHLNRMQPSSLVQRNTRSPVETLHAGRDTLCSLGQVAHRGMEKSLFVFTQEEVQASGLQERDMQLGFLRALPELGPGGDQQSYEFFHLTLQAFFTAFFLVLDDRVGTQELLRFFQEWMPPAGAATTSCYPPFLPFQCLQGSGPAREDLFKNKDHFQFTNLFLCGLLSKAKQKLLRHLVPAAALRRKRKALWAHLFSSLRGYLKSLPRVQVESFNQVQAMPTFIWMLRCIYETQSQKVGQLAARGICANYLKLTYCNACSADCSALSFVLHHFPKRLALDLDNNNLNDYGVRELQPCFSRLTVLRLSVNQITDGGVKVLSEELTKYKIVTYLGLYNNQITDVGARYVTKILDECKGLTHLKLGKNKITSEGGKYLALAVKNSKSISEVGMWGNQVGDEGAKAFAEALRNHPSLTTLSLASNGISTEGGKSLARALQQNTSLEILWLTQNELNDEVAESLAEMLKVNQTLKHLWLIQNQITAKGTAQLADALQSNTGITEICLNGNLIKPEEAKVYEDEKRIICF
Put plainly: NOD1 signaling inhibitors, primary screen, cell-based, luminescence, uHTS (AID 1578).
With `CCCCCCn1c(=O)c(C(=O)Nc2cnccn2)c(O)c2ccccc21`, the call was active.

For the compound `CCC(C)C(NC(=O)CCCNC(=O)CCC(=O)OC1O[C@H]2OC3(C)CC[C@H]4[C@H](C)CCC(C1C)C24OO3)C(=O)O` (some centres undefined), the result was active. The result for `CCCCCn1c(=O)c(C(=O)Nc2cnccn2)c(O)c2ccccc21` reads “active”; that for `CC[C@@]1(O)C(=O)OCc2c1cc1n(c2=O)Cc2cc3ccccc3nc2-1`, “active”; that for `NC(=O)c1cn(C2OC(CO)C(O)C2O)c2ncnc(N)c12.O` (centres undefined), “active”.

Take `O=c1c2ccccc2nc(/C=C/c2ccccc2O)n1-c1ccccc1O`: the call was active.

With `C=C1C(=O)O[C@@H]2C[C@@H](C)[C@@H]3C=CC(=O)[C@@]3(C)[C@@H](OC(=O)CC(=O)O[C@H]3[C@@H]4C(=C)C(=O)O[C@@H]4C[C@@H](C)[C@@H]4C=CC(=O)[C@]43C)[C@H]12`, the compound was called active. Turning to `CCn1nc(/C=C/c2ccccc2)nc2c(=O)n(C)c(=O)nc1-2`, the compound was called active. The result for `CC(C)(C)c1ccc(CSc2cnn(C(C)(C)C)c(=O)c2Cl)cc1` reads “active”; that for `CC1=CC(=Cc2sc3ccccc3[n+]2C)C=C(C)O1.[O-][Cl+3]([O-])([O-])[O-]`, “active”.

`COc1ccc(Oc2cc(NC(=O)c3nn(C)cc3[N+](=O)[O-])cc([N+](=O)[O-])c2)cc1`: the compound was called active.

In the case of `C[C@@H]1O[C@@H](O[C@H]2C[C@@H](O)[C@]3(CO)[C@H]4[C@H](O)C[C@]5(C)[C@@H](C6=CC(=O)OC6)CC[C@]5(O)[C@@H]4CC[C@]3(O)C2)[C@H](O)[C@H](O)[C@H]1O`, the compound was classed as active. `CCCCN=C[C@]12CCC(O)CC1(O)CCC1[C@@H]2CC[C@]2(C)[C@H](C3C=CC(=O)O3)CCC12O` (some centres undefined): the compound was classed as active. For the compound `O=C(c1ccc(Cl)cc1)C1CCCN(Cc2cccc3ncccc23)C1` (centres undefined), the compound was called active.

Regarding `CCn1nc(-c2ccccc2)nc2c(=O)n(C)c(=O)nc1-2`, the compound was classed as active. The result for `Cc1nc2c(=O)n(C)c(=O)nc-2n(C)n1` reads “active”. For `O=c1c2ccccc2nc(/C=C/c2ccc([N+](=O)[O-])o2)n1-c1ccc(O)cc1`, the result was active. With `C=C1C(=O)O[C@@H]2C[C@@H](C)[C@@H]3C4OC4C(=O)[C@@]3(C)[C@@H](O)[C@H]12` (some centres undefined), the compound was classed as active. For `CC(C)[C@H]1C(=O)O[C@H](C(C)C)C(=O)N(C)[C@@H](C(C)C)C(=O)O[C@H](C(C)C)C(=O)N(C)[C@@H](C(C)C)C(=O)O[C@H](C(C)C)C(=O)N1C`, the result was active. On to `Cc1nn(C(C)(C)C)c(C)c1/C=N/OC(=O)Nc1ccc(Cl)cc1`, for which the result was active.

With `CC(=O)OC[C@]12CCC(C)=C[C@H]1O[C@@H]1[C@H](O)[C@@H](OC(C)=O)[C@@]2(C)[C@]12CO2`, the compound was classed as active. Regarding `CC(=O)c1c(C)n(C2CCCCC2)c2ccc(O)cc12`, the compound was classed as active. The result for `C[C@]12CCC3C(CCC4=CC(O)CC[C@@]43/C=N/O)C1(O)CCC2C1=CC(=O)OC1` (some centres undefined) reads “active”; that for `CCOc1ccc(-c2cc(C)[n+](CCN(CC)CC)c(-c3ccc(OCC)cc3)c2)cc1.[O-][Cl+3]([O-])([O-])[O-]`, “active”. Consider `CC(C)CC(NC(=O)CCCNC(=O)CCC(=O)OC1O[C@H]2OC3(C)CC[C@H]4[C@H](C)CCC(C1C)C24OO3)C(=O)O` (some centres undefined), for which the compound was called active. For the compound `C=C1C(=O)O[C@H]2C[C@@H](C)[C@@H]3C=CC(=O)[C@@]3(C)C[C@H]12`, the compound was classed as active.

Take `Cc1nn(C(C)(C)C)c(C)c1/C=N/OC(=O)Nc1ccc(Cl)c(Cl)c1`: the call was active. As to `O=Cc1cn(Cc2cccc([N+](=O)[O-])c2)c2ccccc12`, the compound was called active. The result for `Cc1cccc(-n2c(/C=C/c3ccc([N+](=O)[O-])o3)nc3ccccc3c2=O)c1` reads “active”; that for `COc1ccc(-c2cc(-c3ccccc3)[n+](C)c(-c3ccccc3)c2)cc1.[O-][Cl+3]([O-])([O-])[O-]`, “active”. The result for `C[C@H]1CCC[C@@H](O)CCC/C=C/c2cc(O)cc(O)c2C(=O)O1` reads “active”; that for `COc1ccc(-[n+]2c(-c3ccccc3)cc(-c3ccc(C)cc3)cc2-c2ccccc2)cc1.[O-][Cl+3]([O-])([O-])[O-]`, “active”; that for `CCC(C)NC(=O)CCC(=O)OC1O[C@H]2OC3(C)CC[C@H]4[C@H](C)CCC(C1C)C24OO3` (some centres undefined), “active”. For the compound `CCOc1ccc(-c2c(C)n(-c3ccc(OCC)cc3)c3[n+]2CCCCC3)cc1.[O-][Cl+3]([O-])([O-])[O-]`, the call was active.
